Holding throughout (assay): PBM; 200 nM protein, PBS
Holding throughout (conditions): dsDNA, one strand shown

Experiment [1] concerns the target T1, VENTX (Homo sapiens, UniProt O95231 78-163, R121Q).
T1 sequence: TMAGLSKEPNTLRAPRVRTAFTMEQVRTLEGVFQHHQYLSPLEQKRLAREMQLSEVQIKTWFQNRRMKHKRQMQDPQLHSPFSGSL

Experiment [2] concerns the target ALX4 (Homo sapiens, UniProt Q9H161 200-286).
The target in experiment [3] is PRRX1 (Homo sapiens, UniProt P54821 80-166, F113S).
Experiment [4] addresses T2, VENTX (Homo sapiens, UniProt O95231 78-163, Y115F).
T2 sequence: T1 sequence with Y38F, Q44R

The target in experiment [5] is HOXA2 (Homo sapiens, UniProt O43364 129-215, R185T).
Experiment [6] deals with HOXA4 (Homo sapiens, UniProt Q00056 201-287, R217L).
Experiment [7] addresses MSX2 (Homo sapiens, UniProt P35548 130-214).
Experiment [8] addresses MSX2 (Homo sapiens, UniProt P35548 130-214, F161Y).
Experiment [9] has as its target VAX1 (Homo sapiens, UniProt Q5SQQ9 86-172, T142I).
Experiment [10] concerns the target HOXA4 (Homo sapiens, UniProt Q00056 201-287, W262F).
Experiment [11] addresses PRRX1 (Homo sapiens, UniProt P54821 80-166).
Experiment [12] addresses VAX1 (Homo sapiens, UniProt Q5SQQ9 86-172, K157R).
Experiment [13] deals with HOXB4 (Homo sapiens, UniProt P17483 148-234).
The target of experiment [14] is T3, PAX4 (Homo sapiens, UniProt O43316 9-242, R200K).
T3 sequence: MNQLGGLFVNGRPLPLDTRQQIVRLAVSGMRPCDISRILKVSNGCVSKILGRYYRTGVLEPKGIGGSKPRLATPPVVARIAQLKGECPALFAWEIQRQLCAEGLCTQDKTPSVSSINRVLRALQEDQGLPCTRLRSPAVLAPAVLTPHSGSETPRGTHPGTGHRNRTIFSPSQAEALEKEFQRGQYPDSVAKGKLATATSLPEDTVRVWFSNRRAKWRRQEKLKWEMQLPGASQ

In experiment [15] the target is T4, PAX4 (Homo sapiens, UniProt O43316 9-242).
T4 sequence: T3 sequence with K192R

Experiment [16] addresses HOXB4 (Homo sapiens, UniProt P17483 148-234, V174I).
Experiment [17] addresses T5, PAX4 (Homo sapiens, UniProt O43316 9-242, R200Q).
T5 sequence: T3 sequence with K192Q

Experiment [18] concerns the target HOXA2 (Homo sapiens, UniProt O43364 129-215, R185K).
In experiment [19] the target is T6, PAX4 (Homo sapiens, UniProt O43316 9-242, F177V).
T6 sequence: T3 sequence with F169V, K192R

Experiment [20] has as its target T7, PAX4 (Homo sapiens, UniProt O43316 9-242, F177Y).
T7 sequence: T3 sequence with F169Y, K192R

Numbering of substitutions follows the chain as printed.

ALX4, sequence (Q9H161 200-286): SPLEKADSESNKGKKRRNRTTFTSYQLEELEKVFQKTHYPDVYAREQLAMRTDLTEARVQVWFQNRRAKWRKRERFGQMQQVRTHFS
PRRX1 (Homo sapiens, UniProt P54821 80-166), sequence (P54821 80-166): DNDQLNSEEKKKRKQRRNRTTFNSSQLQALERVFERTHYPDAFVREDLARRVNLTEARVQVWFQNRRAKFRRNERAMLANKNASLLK
VAX1 (Homo sapiens, UniProt Q5SQQ9 86-172, T142I), sequence (Q5SQQ9 86-172 T142I): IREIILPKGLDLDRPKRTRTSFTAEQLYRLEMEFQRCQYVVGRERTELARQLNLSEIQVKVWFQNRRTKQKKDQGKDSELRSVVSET
MSX2 (Homo sapiens, UniProt P35548 130-214), sequence (P35548 130-214): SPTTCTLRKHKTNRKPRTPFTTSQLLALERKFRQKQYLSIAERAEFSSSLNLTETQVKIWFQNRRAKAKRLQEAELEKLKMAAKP
HOXA2 (Homo sapiens, UniProt O43364 129-215, R185T), sequence (O43364 129-215 R185T): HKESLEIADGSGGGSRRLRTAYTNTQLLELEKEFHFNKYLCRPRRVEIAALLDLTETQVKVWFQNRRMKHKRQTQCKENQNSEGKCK
HOXA4 (Homo sapiens, UniProt Q00056 201-287, W262F), sequence (Q00056 201-287 W262F): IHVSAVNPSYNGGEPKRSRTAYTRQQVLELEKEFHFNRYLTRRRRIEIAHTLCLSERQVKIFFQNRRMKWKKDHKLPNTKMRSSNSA
VAX1 (Homo sapiens, UniProt Q5SQQ9 86-172, K157R), sequence (Q5SQQ9 86-172 K157R): as the sequence (Q5SQQ9 86-172 T142I) above, with I57T, K72R counted along it
MSX2 (Homo sapiens, UniProt P35548 130-214, F161Y), sequence (P35548 130-214 F161Y): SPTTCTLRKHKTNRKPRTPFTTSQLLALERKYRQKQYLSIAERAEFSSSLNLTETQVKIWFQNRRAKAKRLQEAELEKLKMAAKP
PRRX1 (Homo sapiens, UniProt P54821 80-166, F113S), sequence (P54821 80-166 F113S): as the sequence (P54821 80-166) above, with F34S counted along it
HOXB4 (Homo sapiens, UniProt P17483 148-234), sequence (P17483 148-234): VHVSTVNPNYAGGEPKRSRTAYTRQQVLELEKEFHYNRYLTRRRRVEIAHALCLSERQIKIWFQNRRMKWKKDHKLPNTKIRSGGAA
HOXB4 (Homo sapiens, UniProt P17483 148-234, V174I), sequence (P17483 148-234 V174I): as the sequence (P17483 148-234) above, with V27I counted along it
HOXA4 (Homo sapiens, UniProt Q00056 201-287, R217L), sequence (Q00056 201-287 R217L): as the sequence (Q00056 201-287 W262F) above, with R17L, F62W counted along it
HOXA2 (Homo sapiens, UniProt O43364 129-215, R185K), sequence (O43364 129-215 R185K): as the sequence (O43364 129-215 R185T) above, with T57K counted along it

Turning to CAATTAAA, the binding signal is 11.7 upbm affinity estimate (log intensity, higher = more binding, comparable within an allelic series) in experiment [1]; 14 upbm affinity estimate (log intensity, higher = more binding, comparable within an allelic series) in [2]; 11.2 upbm affinity estimate (log intensity, higher = more binding, comparable within an allelic series) in [3]; 11.4 upbm affinity estimate (log intensity, higher = more binding, comparable within an allelic series) in [4]; 12.6 upbm affinity estimate (log intensity, higher = more binding, comparable within an allelic series) in [5]; 12.1 upbm affinity estimate (log intensity, higher = more binding, comparable within an allelic series) in experiment [6]. Besides, the binding signal in [7] was 14 upbm affinity estimate (log intensity, higher = more binding, comparable within an allelic series); in [8], 13.7 upbm affinity estimate (log intensity, higher = more binding, comparable within an allelic series); in [9], 12.7 upbm affinity estimate (log intensity, higher = more binding, comparable within an allelic series); in [10], 11.3 upbm affinity estimate (log intensity, higher = more binding, comparable within an allelic series); in [11], 13.3 upbm affinity estimate (log intensity, higher = more binding, comparable within an allelic series); in experiment [12] it was 12.8 upbm affinity estimate (log intensity, higher = more binding, comparable within an allelic series).
For the sequence CAATTAGC, the binding signal in experiment [13] was 13.3 upbm affinity estimate (log intensity, higher = more binding, comparable within an allelic series); in experiment [1] it was 12.6 upbm affinity estimate (log intensity, higher = more binding, comparable within an allelic series); in experiment [2] it was 14.1 upbm affinity estimate (log intensity, higher = more binding, comparable within an allelic series); in experiment [14] it was 11.6 upbm affinity estimate (log intensity, higher = more binding, comparable within an allelic series); in experiment [3], 11.1 upbm affinity estimate (log intensity, higher = more binding, comparable within an allelic series); in [4] it was 12.3 upbm affinity estimate (log intensity, higher = more binding, comparable within an allelic series). Moreover, the binding signal in experiment [15] is 12.2 upbm affinity estimate (log intensity, higher = more binding, comparable within an allelic series); in experiment [5], 13.4 upbm affinity estimate (log intensity, higher = more binding, comparable within an allelic series); in experiment [6] it was 11.9 upbm affinity estimate (log intensity, higher = more binding, comparable within an allelic series); in [16] it was 14 upbm affinity estimate (log intensity, higher = more binding, comparable within an allelic series); in experiment [17] it was 12 upbm affinity estimate (log intensity, higher = more binding, comparable within an allelic series); in [18], 13.6 upbm affinity estimate (log intensity, higher = more binding, comparable within an allelic series). Further, the binding signal in experiment [19] is 10.3 upbm affinity estimate (log intensity, higher = more binding, comparable within an allelic series); in experiment [7] it was 14.1 upbm affinity estimate (log intensity, higher = more binding, comparable within an allelic series); in experiment [20], 10.8 upbm affinity estimate (log intensity, higher = more binding, comparable within an allelic series); in [8], 13.8 upbm affinity estimate (log intensity, higher = more binding, comparable within an allelic series); in experiment [9] it was 13.3 upbm affinity estimate (log intensity, higher = more binding, comparable within an allelic series); in experiment [10], 11.5 upbm affinity estimate (log intensity, higher = more binding, comparable within an allelic series). For the same sequence, the binding signal in [11] is 13.4 upbm affinity estimate (log intensity, higher = more binding, comparable within an allelic series); in experiment [12], 13.3 upbm affinity estimate (log intensity, higher = more binding, comparable within an allelic series).
Take TCAATTAA: the binding signal is 13.3 upbm affinity estimate (log intensity, higher = more binding, comparable within an allelic series) in [13]; 12 upbm affinity estimate (log intensity, higher = more binding, comparable within an allelic series) in [1]; 14.1 upbm affinity estimate (log intensity, higher = more binding, comparable within an allelic series) in experiment [2]; 11.3 upbm affinity estimate (log intensity, higher = more binding, comparable within an allelic series) in experiment [3]; 11.6 upbm affinity estimate (log intensity, higher = more binding, comparable within an allelic series) in experiment [4]; 13.1 upbm affinity estimate (log intensity, higher = more binding, comparable within an allelic series) in [5]. Also, the binding signal in experiment [6] was 12.4 upbm affinity estimate (log intensity, higher = more binding, comparable within an allelic series); in experiment [16], 14 upbm affinity estimate (log intensity, higher = more binding, comparable within an allelic series); in experiment [17], 11.8 upbm affinity estimate (log intensity, higher = more binding, comparable within an allelic series); in experiment [18], 13.2 upbm affinity estimate (log intensity, higher = more binding, comparable within an allelic series); in experiment [7], 13.9 upbm affinity estimate (log intensity, higher = more binding, comparable within an allelic series); in experiment [8], 13.5 upbm affinity estimate (log intensity, higher = more binding, comparable within an allelic series). The binding signal was 13.1 upbm affinity estimate (log intensity, higher = more binding, comparable within an allelic series) in [9]; 11.8 upbm affinity estimate (log intensity, higher = more binding, comparable within an allelic series) in experiment [10]; 13.5 upbm affinity estimate (log intensity, higher = more binding, comparable within an allelic series) in experiment [11]; 13 upbm affinity estimate (log intensity, higher = more binding, comparable within an allelic series) in [12].
Turning to AATTAATC, the binding signal in experiment [13] is 13.2 upbm affinity estimate (log intensity, higher = more binding, comparable within an allelic series); in [1], 11.8 upbm affinity estimate (log intensity, higher = more binding, comparable within an allelic series); in experiment [2], 13.9 upbm affinity estimate (log intensity, higher = more binding, comparable within an allelic series); in experiment [14], 11.9 upbm affinity estimate (log intensity, higher = more binding, comparable within an allelic series); in [3], 11.3 upbm affinity estimate (log intensity, higher = more binding, comparable within an allelic series); in [4] it was 11.5 upbm affinity estimate (log intensity, higher = more binding, comparable within an allelic series). Besides, the binding signal in experiment [15] is 12.4 upbm affinity estimate (log intensity, higher = more binding, comparable within an allelic series); in experiment [5], 12.6 upbm affinity estimate (log intensity, higher = more binding, comparable within an allelic series); in experiment [6], 12.3 upbm affinity estimate (log intensity, higher = more binding, comparable within an allelic series); in [16] it was 13.9 upbm affinity estimate (log intensity, higher = more binding, comparable within an allelic series); in experiment [17], 12.2 upbm affinity estimate (log intensity, higher = more binding, comparable within an allelic series); in [19] it was 10.7 upbm affinity estimate (log intensity, higher = more binding, comparable within an allelic series). Moreover, the binding signal in experiment [7] was 13.3 upbm affinity estimate (log intensity, higher = more binding, comparable within an allelic series); in experiment [20], 11.2 upbm affinity estimate (log intensity, higher = more binding, comparable within an allelic series); in experiment [8], 13 upbm affinity estimate (log intensity, higher = more binding, comparable within an allelic series); in experiment [10], 11.3 upbm affinity estimate (log intensity, higher = more binding, comparable within an allelic series); in experiment [11] it was 13.3 upbm affinity estimate (log intensity, higher = more binding, comparable within an allelic series).
CCAGGTCC: the binding signal in experiment [13] is 7.71 upbm affinity estimate (log intensity, higher = more binding, comparable within an allelic series); in experiment [1] it was 7.92 upbm affinity estimate (log intensity, higher = more binding, comparable within an allelic series); in experiment [4], 7.95 upbm affinity estimate (log intensity, higher = more binding, comparable within an allelic series); in experiment [5], 7.34 upbm affinity estimate (log intensity, higher = more binding, comparable within an allelic series); in experiment [16], 7.79 upbm affinity estimate (log intensity, higher = more binding, comparable within an allelic series); in [18] it was 10.3 upbm affinity estimate (log intensity, higher = more binding, comparable within an allelic series).

These data come from paper PMC11006913.
